Assay outcomes (PubChem)
This is a sample that favours compounds with a hit; in the whole collection about 3.1% have one here.
SSB-PriA inh – blocks PriA binding to SSB C-terminal tail; AlphaScreen SSBct-PriA binding, biotinylated peptide; inhibition, % at 33 µM; 0.6% of 430,000 active; AID 1272365; in the data active = inhibition mostly above about 37%, no sharp cut-off; inactive = mostly below about 20%;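 note: plate controls were negative control peptide for no effect and reference peptide for full effect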
Bead autofluor – flagged as autofluorescent in microsphere protease counterscreen | compound autofluorescence counterscreen, microsphere flow cytometry; stronger effect = higher value | fluorescence intensity (concentration not given with the values) | 3.1% of 360,000 active; in the data active = fluorescence intensity above about 16000; inconclusive = no clear call, values can overlap the other calls
BoNT A protease – inhibitors of Botulinum neurotoxin A light chain protease; AID 588499; multiplex microsphere protease substrate cleavage, flow cytometry; 0.17% of 360,000 active; inhibition, % at 10 µM; note: plate controls were buffer without enzyme for full effect and enzyme alone for no effect
BoNT F protease – inhibitors of Botulinum neurotoxin F light chain protease; AID 588497; Multiplex microsphere protease cleavage assay, flow cytometry; 0.22% of 360,000 active; inhibition, % at 10 µM; in the data active = inhibition above about 35%, passing the limit was not always enough; inconclusive = no clear call, values can overlap the other calls; note: plate controls were buffer without enzyme for full effect and enzyme alone for no effect
Anthrax LF inh2 – blocks Bacillus anthracis lethal factor protease. AID 588501. 0.12% of 360,000 active. multiplex microsphere protease cleavage assay, LF. inhibition, % at 10 µM; note: plate controls were buffer without enzyme for full effect and enzyme alone for no effect
Target sequence (P15917 whole entry, looked up): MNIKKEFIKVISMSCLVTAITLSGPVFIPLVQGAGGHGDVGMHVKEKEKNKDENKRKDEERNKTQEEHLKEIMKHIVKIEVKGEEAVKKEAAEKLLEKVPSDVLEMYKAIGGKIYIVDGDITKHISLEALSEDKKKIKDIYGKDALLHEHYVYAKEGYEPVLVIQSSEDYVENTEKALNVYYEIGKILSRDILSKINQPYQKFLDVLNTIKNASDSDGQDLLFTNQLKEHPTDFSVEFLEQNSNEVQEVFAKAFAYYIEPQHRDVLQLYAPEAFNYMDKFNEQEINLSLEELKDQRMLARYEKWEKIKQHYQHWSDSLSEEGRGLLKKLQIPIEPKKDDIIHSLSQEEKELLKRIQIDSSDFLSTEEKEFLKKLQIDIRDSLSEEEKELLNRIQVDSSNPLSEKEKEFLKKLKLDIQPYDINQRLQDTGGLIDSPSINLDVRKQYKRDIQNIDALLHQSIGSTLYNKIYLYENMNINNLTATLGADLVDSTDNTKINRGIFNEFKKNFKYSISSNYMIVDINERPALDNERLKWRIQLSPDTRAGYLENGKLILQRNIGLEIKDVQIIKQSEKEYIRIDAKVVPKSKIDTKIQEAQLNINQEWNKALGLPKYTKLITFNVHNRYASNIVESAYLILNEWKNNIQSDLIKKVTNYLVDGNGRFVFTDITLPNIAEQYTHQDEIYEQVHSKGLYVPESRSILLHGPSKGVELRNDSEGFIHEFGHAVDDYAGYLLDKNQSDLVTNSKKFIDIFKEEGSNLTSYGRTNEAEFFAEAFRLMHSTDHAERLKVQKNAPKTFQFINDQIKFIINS
Starred values were filed as active, the others as inactive; ? = inconclusive; . = no result given; + = active, no number. Cut-off read from the data, not from the text of the source, unless noted: active = inhibition above about 30%; inconclusive = no clear call, values can overlap the other calls; inactive = below that.

SMILES	SSB-PriA inh	Bead autofluor	BoNT A protease	BoNT F protease	Anthrax LF inh2
CC(=O)Nc1ccc(S(=O)(=O)NCc2ccc3[nH]c(C)cc3c2)cc1	38	3018	53*	-88	-39
O=C(c1cc2cc([N+](=O)[O-])ccc2oc1=O)N1CCOCC1	-11	2529	0	-1	2
CCC(C(=O)NC1CCCC1)N(Cc1ccco1)C(=O)Cn1nnc(-c2ccc(C)cc2)n1 (stereo not given)	-7	19503*	0	-2	-3
Cc1onc(-c2ccccc2Cl)c1C(=O)Nc1ccc(F)c(F)c1	-21	22619*	0	-3	-14
O=C(CN1C(=O)NC2(CCc3ccccc32)C1=O)Nc1ccc(N2CCOCC2)cc1 (stereo not given)	-4	16378*	0	-3	-3
O=C(NC(Cc1ccc(F)cc1)C(=O)O)c1ccccc1 (stereo not given)	-9	5042	0	-20	-1
COc1ccccc1-c1cc(-c2cc(Cl)ccc2O)n[nH]1	-3	22763*	1	1	2
Cc1ccc(NC(=S)N/N=C/c2ccc([N+](=O)[O-])s2)cc1	.	2722	47*	-2	27
COC(=O)c1ccc(COC(=O)CSCC(=O)Nc2ccc(C)cc2C)cc1	-1	4255	-2	-4	?
CS(=O)(=O)c1ccc2nc(NC(=O)c3cccs3)sc2c1	-7	4395	0	-12	2
S=C(NCCc1ccccc1)N1Cc2cc(N3CCCCC3)ccc2-n2nncc2C1	.	32547*	-20	70*	-7
COc1cccc(CSc2nc(CC(=O)NCCC3=CCCCC3)cc(=O)[nH]2)c1	-12	.	.	.	.
O=C(Nc1ccc(-c2cnco2)cc1)c1ccc(F)cc1F	-4	3173	?	?	24
COCCn1c(SCC(=O)Nc2ccc(S(N)(=O)=O)cc2)nc2ccccc21	2	2633	-1	-6	-2
O=C(Cn1ncn2nc(-c3ccc(F)cc3)cc2c1=O)N1CCCC1	-2	.	.	.	.
Cc1nc(-n2cccc2)sc1C(=O)Nc1nc2c(s1)C(=O)NCCC2	+	.	.	.	.
Nc1ccc(N2CCCCC2)cc1N1CCCCC1	63*	1778	2	-83	-15
CC(=O)c1ccc(NC(=O)CN2CCN(Cc3nc(-c4ccccc4)cs3)CC2)cc1	-10	.	.	.	.
Cc1ccc(-n2[nH]c(=O)c3cccnc32)cc1	-7	16502*	-2	-3	-5
Oc1ccc(N=Cc2c[nH]c3ccccc23)cc1	46*	.	.	.	.
COc1ccc2nc(-c3ccc(OC)c(NC(=O)c4cccc(C(F)(F)F)c4)c3)cn2n1	-12	.	.	.	.
CC(C)C(=O)Nc1ccc(C(=O)c2ccccc2)cc1	-9	19934*	-1	0	0
CC(C)(C)c1nc(CN2CCOCC2)ccc1O	-7	21380*	2	2	-2
O=C(NCCNC(=O)c1c[nH]c(=O)n(Cc2cccs2)c1=O)c1ccc(NC(=O)C2CC2)cc1	-9	.	.	.	.
Cc1snc(SCC(=O)N/N=C(\N)COc2cccc(C(F)(F)F)c2)c1C#N	.	20365*	?	-1	1
SMILES	SSB-PriA inh	Bead autofluor	BoNT A protease	BoNT F protease	Anthrax LF inh2
CC(C)(C)c1ccc(NC(=O)c2ccc(Cl)cc2)c([N+](=O)[O-])c1	63*	.	.	.	.
O=C(NCc1ccccc1)Oc1cccc(Cl)c1	-8	19856*	2	0	0
CCOCC(=O)Nc1cc(-c2cn3cccnc3n2)ccc1C	-1	22267*	?	-6	-2
Cc1nc(NN=Cc2ccccn2)sc1C	11	.	.	.	.
COc1ccccc1NC(=O)c1csc2c1CCCC2	-49	19509*	?	1	-4
CC(C)NC(=O)NC(=O)COC(=O)CCOc1ccccc1	1	24104*	0	-1	1
Cc1c(NC(=O)CSc2nncc3ccccc23)c(=O)n(-c2ccccc2)n1C	-23	20089*	?	2	-6
Cn1ccc(C(=O)Nc2nnc(-c3ccno3)o2)n1	16	.	.	.	.
COc1ccc(Br)c(C(=O)NCCc2csc(-n3cccn3)n2)c1	9	.	.	.	.
Cc1ccccc1S(=O)(=O)Cc1ccc(C(=O)NC(C)c2ccc3c(c2)OCCO3)o1 (stereo not given)	-11	5946	0	-6	0
O=C(Nc1ccc2c(=O)c3ccccc3oc2c1)c1cccs1	10	.	.	.	.
CCC(C)[C@H](NC(=O)NCc1ccccn1)C(=O)OC (stereo not given in full)	1	16131*	0	0	-7
CCCN(CCC)CCNC(=O)C1c2ccccc2C(=O)N2CCc3ccccc3C12 (stereo not given)	-7	3717	0	-6	-4
Cn1cccc1-c1cc(C(=O)N/N=C/c2ccc(F)cc2)[nH]n1	.	4223	2	-1	0
CC(C)N1CCc2c(sc(NC(=S)NC(=O)c3ccccc3)c2C#N)C1	17	2308	32*	-88	-13
N#CCSCC(=O)NCCc1ccccc1	5	.	.	.	.
CC(=O)c1ccc(NC2c3ncccc3C(=O)N2Cc2ccc(F)cc2)cc1 (stereo not given)	-1	21897*	5	4	1
CCOc1ccc(CCNC(=O)c2cccc(N3CCCC3=O)c2)cc1OCC	7	8911	0	-3	-7
O=C(CN1CCN(c2ccccc2F)CC1)N1CCc2ccccc21	-12	3826	-2	-4	18
COc1ccccc1-c1c(C)oc2c(CN3CCN(C)CC3)c(O)ccc2c1=O	-9	21100*	?	-2	-2
CCOc1ccc(-c2cn3c(CC(=O)Nc4ccc(C)cc4)csc3n2)cc1	10	.	.	.	.
Cc1nnc(-c2cnn(-c3ccccc3)c2N)n1Cc1ccc(F)cc1	-11	19393*	?	0	-9
COc1ccc(NC(=O)c2cc(S(=O)(=O)N3CCCCC3)ccc2N2CCCCC2)cn1	6	23676*	-1	-2	1
COc1cc(C(=O)NCC(=O)OCc2ccccc2Cl)cc(OC)c1OC	-21	4527	0	-5	7
CC(C)n1cc(/C=C2\NC(=O)N(c3cccc(Cl)c3)C2=O)c2ccccc21	-3	19627*	?	-1	-3
CCCCC(=O)Nc1cccc(NC(=O)c2ccc(Br)o2)c1	-3	16352*	0	-2	-4
CCCc1cc(NCCOCCO)n2c(nc3ccccc32)c1C#N	.	3017	0	-3	1
CC(=O)c1ccc(NC(=O)CC(C)n2nc(C)cc2C)cc1 (stereo not given)	-11	.	.	.	.
COc1ccc(OCCCn2cc(/C=C3/C(=N)N4C=C(C)SC4=NC3=O)c3ccccc32)cc1	5	12019	8	-27	2
CCc1cccc(NC(=O)C2CC2c2ccccc2)c1 (stereo not given)	-14	4084	0	36*	10
